Entries with a potency or affinity are not part of this list. Unmarked numbers belong to inactive results. No rule for the calls is given here.
Experiment: HEK293 cell cytotoxicity, dose response, cytotoxicity control, dry powder samples (AID 720567)
Conditions: plate reader; series mostly up to 15 µM; activity change, negative = cytotoxicity: at the top concentration

SMILES	activity change, negative = cytotoxicity
Cc1cc(C)nc(/N=C(\N)Nc2ccc(OCc3ccccc3)cc2)n1	-3.13%
Nc1nc(=S)c2ncn([C@@H]3O[C@H](CO)[C@@H](O)[C@H]3O)c2[nH]1	-93.6%
COc1ccccc1OCC(=O)NNC(=O)c1ccoc1C	-0.78%
Cc1ccc(C(=O)c2cc([N+](=O)[O-])ccc2N2CCOCC2)cc1C	-18.1%
CCOC(=O)c1ccc(Oc2cc(C)nc(SC)n2)cc1	-26.2%
Cc1[nH][nH]c(=O)c1C(c1ccc(-c2ccc(Cl)c(Cl)c2)o1)c1c(C)[nH][nH]c1=O	9.38%
COc1cc(Nc2c3c(nc4ccccc24)CCCC3)cc(OC)c1OC	3.16%
COc1ccccc1-c1nnc(SCc2ccccc2)o1	3.21%
O=C1CCN(Cc2ccccc2)c2cc3ccccc3cc21	47.8%
CCN(CC)CCC(=O)Nc1cccc2c1C(=O)c1ccccc1C2=O	-5.32%
COc1cc(-c2nnc(SCC3(c4ccc(Br)cc4)OCCO3)o2)cc(OC)c1OC	18.2%
O=C(Cc1ccccc1)c1nnc(-c2ccccc2)o1	77%
COc1ccc2c(COC(=O)c3cccc(S(=O)(=O)NCC(C)C)c3)cc(=O)oc2c1	-5.18%
CC(=O)N1CCC(=O)c2cc3ccccc3cc21	13.5%
COc1ccc(-c2nnc(SCc3ccccc3)o2)cc1	-8.12%
Cc1cc(=O)[nH]c(N/N=C/c2cc(C)n(CC(F)(F)F)c2C)n1	-27.8%
CCN(CC)CCCNc1nc2cc(OC)c(OC)cc2c2nc(-c3ccccc3)nn12	-12.8%
CCCCOc1ccccc1C1CC(=O)NC2=C1C(=O)CCC2 (stereo not drawn)	-19.1%
Brc1ccc(CSc2nnc(-c3ccccc3)o2)cc1	-7.34%
CC(=O)c1cccc(NC(=O)CSc2ncc(C(=O)Nc3ccccc3)c(=O)n2C)c1	-4.7%
CCCNS(=O)(=O)c1cccc(C(=O)OCc2cc(=O)oc3cc(OC)ccc23)c1	-7.85%
Cc1ccc(/C=N/NC(=O)C2COc3ccccc3O2)s1 (stereo not drawn)	-6.12%
Cc1cnc(NC(=O)c2cc(S(=O)(=O)N(C)C)ccc2N2CCCC2)s1	32.1%
COc1ccccc1CSc1nnc(-c2ccccc2)o1	-20%
O=C1CCNc2cc3ccccc3cc21	-12%
Cc1ccc(Oc2ccc(S(=O)(=O)N3CCOCC3)cc2C(N)=O)c(-n2nc3ccccc3n2)c1	-27.3%
CCN(CC)CCOc1ccc2c(c1)C(=NNC(=O)c1ccccn1)c1cc(OCCN(CC)CC)ccc1-2	-8.53%
CCOc1ccc(S(=O)(=O)NCc2ccccn2)cc1NC(=O)c1ccccc1F	-25%

Source: PubChem BioAssay AID720567 (Broad Institute, 2013)
